# Assay outcomes from PubChem BioAssay.
# The list is not random: actives were taken first. Their share in the collection is about 0.64%.
# PKM2 activator = qHTS Assay for Activators of Human Muscle isoform 2 Pyruvate Kinase; Potency, µM (titrated, usually from 57.5 µM), for inactives: top-dose activation, actives largely listed as activators; purified PKM2, Kinase-Glo ATP luminescence, activation; response scale: 0% is enzyme alone, no compound; Pyruvate kinase PKM (Homo sapiens), P14618; AID 1631, 2009; 260,000 compounds, 0.34% hits; also: potency is read from the fitted curve at half-maximal effect; % is scaled to controls: 0 for no effect and ±100 for the full control effect; nearly all actives have a fitted effect of over 55% in size
# Target sequence (P14618 whole entry, looked up, canonical isoform): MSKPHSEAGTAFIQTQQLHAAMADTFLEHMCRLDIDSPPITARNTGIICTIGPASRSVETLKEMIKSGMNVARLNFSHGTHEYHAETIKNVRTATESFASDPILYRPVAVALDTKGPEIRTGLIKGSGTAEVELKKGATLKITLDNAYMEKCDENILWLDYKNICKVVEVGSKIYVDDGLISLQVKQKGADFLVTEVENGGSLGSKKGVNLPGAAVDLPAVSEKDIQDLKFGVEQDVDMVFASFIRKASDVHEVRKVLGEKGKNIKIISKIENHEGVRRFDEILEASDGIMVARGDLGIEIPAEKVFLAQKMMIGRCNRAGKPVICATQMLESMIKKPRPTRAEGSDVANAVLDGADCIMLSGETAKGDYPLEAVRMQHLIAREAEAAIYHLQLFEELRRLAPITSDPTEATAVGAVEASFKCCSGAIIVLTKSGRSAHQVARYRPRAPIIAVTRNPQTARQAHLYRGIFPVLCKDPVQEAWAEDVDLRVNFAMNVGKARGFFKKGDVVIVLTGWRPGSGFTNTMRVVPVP
#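 Purified hPK-M2 (>95%) run at intermediate activity with 0.1 mM ADP and 0.5 mM PEP in 50 mM imidazole pH 7.2, KCl, MgCl2; 1 h room temperature. ATP formed read by Kinase-Glo luminescence; normalized to uninhibited and no-enzyme controls.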
# EPAC1 antag = qHTS for Antagonist of cAMP-regulated guanine nucleotide exchange factor 3 (EPAC1): primary screen. AID 720709, 2013. EPAC1 GEF assay, Rap1b-BODIPY-GDP exchange fluorescence. Rap guanine nucleotide exchange factor 3 (Homo sapiens), O95398. Potency, µM (top dose mostly 115 µM), for the others: top-dose activity change, negative = inhibition, most hits filed as inhibitors. 360,000 compounds, 0.14% hits;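 also: potency is read from the fitted curve at half-maximal effect; plate controls were vehicle for no effect and positive control for full effect; nearly all actives have a fitted effect of over 50% in size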
# EPAC1 agonist = qHTS for Agonist of cAMP-regulated guanine nucleotide exchange factor 3 (EPAC1): primary screen. EPAC1 agonist qHTS, biochemical assay; response scale: 100% = response to 6.5 mM cAMP. Potency, µM (series often up to 154 µM), for inactives: at the top dose activation, most hits filed as activators. 360,000 compounds, 0.073% hits; also: potency is read from the fitted curve at half-maximal effect; nearly all actives have a fitted effect of over 60% in size
#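 Nucleotide exchange by EPAC1 (100 nM) on Rap1B–BODIPY-GDP (250 nM) in the presence of 50 uM GDP is tracked fluorescently at 480/540 nm over 30 min. Signals are normalized to a 6.5 mM cAMP control.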
# EPAC2 agonist = qHTS for Agonist of cAMP-regulated guanine nucleotide exchange factor 4 (EPAC2): primary screen; 360,000 compounds, 0.079% hits; Potency, µM (top dose mostly 154 µM), without a hit: top-dose activation, actives largely listed as activators; Rap guanine nucleotide exchange factor 4 (Homo sapiens), Q8WZA2; AID 720711, 2013; EPAC2 activation, biochemical qHTS; response scale: 100% = 6.5 mM cAMP response; also: potency is read from the fitted curve at half-maximal effect; nearly all actives have a fitted effect of over 50% in size
#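 Compounds were added across a concentration range to EPAC2 (100 nM), RAP1B-BODIPY-GDP (250 nM) and GDP (50 uM). After 5 min at room temperature, fluorescence was recorded at 5-min intervals for 30 min.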
# IL2 activator = qHTS of IL-2 Activators; IL-2 activation reporter assay, cell-based qHTS; stimulated with anti-CD3/CD4/CD28 beads; in transgenic mouse T cells; activation, % (series mostly up to about 46 µM); 360,000 compounds, 0.065% hits; in the data active = activation above about 50%; inconclusive = mostly about 30% to 49%; also: 0% is about no effect
#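 EGFP and DsRed fluorescence is measured by plate cytometry in unstimulated transgenic mouse T cells exposed to compound for 60 minutes, then stimulated 18 hours at 37 degrees C with anti-CD3/anti-CD4 beads plus anti-CD28.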
# EPAC2 antagonist = qHTS for Antagonist of cAMP-regulated guanine nucleotide exchange factor 2 (EPAC2): primary screen; Potency, µM (series often up to 114 µM), without a hit: top-dose activity, negative = inhibition, most hits filed as inhibitors; 360,000 compounds, 0.18% hits; EPAC2 GEF exchange of Rap1B-BODIPY-GDP, fluorescence; AID 720708, 2013; also: potency is read from the fitted curve at half-maximal effect; % is scaled to controls: 0 for no effect and ±100 for the full control effect; nearly all actives have a fitted effect of over 45% in size
# Numbers without * were called inactive; ? = inconclusive; . = not tested or not shown; [ ] = dose if it differs, or a comment. Unless noted, calls follow the shape of the dose curve; as a rule, active = well fitted curve in the direction sought with a large enough effect; inconclusive = small, poorly fitted or top-dose-only effect, or another doubt; inactive = no such curve, though single readings can be large; an effect the other way counts as inactive or inconclusive.
SMILES,PKM2 activator,EPAC1 antag,EPAC1 agonist,EPAC2 agonist,IL2 activator,EPAC2 antagonist
CSc1nc2ccc(NS(=O)(=O)c3c(Cl)cccc3Cl)cc2s1,?,?,4.0%,29.0%,-1.9,-10.9%
COc1ccc(CN2CCSCC2)c(C)c1C,2.4%,-2.7%,3.9%,7.5%,1.3,2.0%
O=C(CSc1ccc(F)cc1)N1CCC(c2nc3ccccc3s2)CC1,20µM*,-8.9%,11.2%,-3.5%,-2.8,-1.9%
CCOc1ccc(NC(=O)/C(C#N)=C/c2ccc(N3CCCC3)c(C)c2)cc1,2.3%,89.8%,112µM*,0.7%,269.7*,15.8%
CC(=O)CCc1oc2ccc(NC(C)=O)cc2c1-c1ccc(C)o1,10µM*,-10.2%,-2.8%,-3.3%,1.8,3.9%
COc1cc(/C=C2/C(=O)c3cccc([N+](=O)[O-])c3C2=O)c(Br)cc1O,-50.3%,39.8µM*,-3.2%,-2.7%,-1.5,-5.2%
Cc1ccc(S(=O)(=O)N2[C@@H](c3ccc(C(C)(C)C)cc3)C(C(=O)O)=CC[C@H]2c2ccc(C(C)C)cc2)cc1,.,31.6µM*,-47.7%,-23.4%,-0.7,39.8µM*
O=C(c1ccc(C(F)(F)F)cc1)N1CCN(S(=O)(=O)c2ccc3c(c2)OCCCO3)CC1,20.1%,-14.7%,-5.3%,-3.1%,-3.0,-5.8%
Cc1ccc(-n2c(C)cc(/C=C3\NC(=O)NC3=O)c2C)c(C)c1,5.6%,-1.2%,5.0%,12.3%,67.4*,-3.2%
Cc1cccc(CSc2nn3c(=O)c(C)nnc3s2)c1,10µM*,12.5%,2.5%,-1.1%,-0.4,8.9%
COC(=O)N1C(/C=C/c2ccc3c(c2)OCO3)=Cc2ccccc2C1CC(C)=O (configuration not stated),-4.1%[11.5 µM],.,.,.,.,.
Cc1cc(C(=O)CSc2nc3ccc(Cl)cc3[nH]2)c(C)n1C,15.8µM*,-1.4%,1.0%,9.0%,-0.7,-2.4%
N#CC(Sc1ccccn1)c1ccc(Cl)cc1Cl (configuration not stated),5.7%,-12.8%,4.7%,20.6%,-0.7,25.1µM*
O=C(CSc1nnc(-c2cccs2)n1Cc1ccco1)Nc1ccc2c(c1)OCO2,13.8%,-5.9%,-7.7%,7.94µM*,2.2,5.5%
COc1cc(C)c(/C=C/C(C)=C/C=C/C(C)=C/C(=O)O)c(C)c1C,.,?,-7.7%,-8.1%,0.4,10µM*
O=C(O)CNS(=O)(=O)c1ccc2c(c1)C(=O)c1cc(S(=O)(=O)NCC(=O)O)ccc1-2,-2.5%[11.5 µM],-10.6%,8.4%,15.3%,0.4,-6.9%
Cc1ccc(S(=O)(=O)N2[C@@H](c3ccc(Cl)c(Cl)c3)C(C(=O)O)=C[C@H]2CC2CCCC2)cc1,.,50.1µM*,-14.5%,-2.7%,-0.8,?
CCN(C(=O)COC(=O)C1CCN(S(=O)(=O)c2ccc3c(c2)OCCO3)CC1)C1CCCCC1,.,-4.8%,-8.4%,9.8%,1.1,0.6%
CN(C)S(=O)(=O)c1ccc(C(=O)NCCN2C(=O)S/C(=C\c3cccnc3)C2=O)cc1,15.8µM*,1.9%,-6.0%,2.5%,-0.7,22.0%
CCCSc1nc(C)cc(C)c1S(=O)(=O)c1ccccc1C,-0.7%,?,-4.2%,-0.1%,0.5,10µM*
CCOC(=O)C1=C(COc2ccccc2)NC(=O)NC1c1ccc(Br)cc1 (configuration not stated),0.2%,?,-9.0%,-12.1%,-0.9,-6.4%
CCCC1(c2ccccc2)NC(=O)N(CC(=O)Nc2cc(S(=O)(=O)N3CCOCC3)ccc2Cl)C1=O (configuration not stated),2.4%,-8.7%,-5.5%,0.3%,-0.9,2.1%
CS(=O)(=O)c1ccc(C(=O)OCc2nnc(-c3ccccc3)o2)cc1[N+](=O)[O-],?,89.1µM*,1.9%,12.7%,-4.3,-15.3%
Cc1ccc(CN(Cc2cccnc2)C(=O)CN2C(=O)COc3ccccc32)o1,28.2µM*,0.8%,6.3%,14.1%,0.6,-0.1%
COc1cccc(/C=C2\SC(=S)NC2=O)c1OS(=O)(=O)c1ccc(NC(C)=O)cc1,-0.7%,79.4µM*,-9.4%,1.2%,-3.3,2.7%
SMILES,PKM2 activator,EPAC1 antag,EPAC1 agonist,EPAC2 agonist,IL2 activator,EPAC2 antagonist
COc1cc(C(=O)C(=O)N2CCN(c3ccccc3)CC2)cc(OC)c1OC,.,13.3%,-14.0%,6.8%,0.1,8.8%
COc1ccc(/C=C2\SC(=S)N(CCCCCC(=O)Nc3cc(C)on3)C2=O)cc1OC,1.3%,25.1%,12.5%,-2.4%,80.5*,10.3%
CC(=O)c1sc(NC(=O)c2ccc(Cn3cc(Br)cn3)o2)nc1C,11.2µM*,-12.3%,-0.5%,12.2%,1.1,2.1%
O=C(c1ccc(NS(=O)(=O)c2cccs2)cc1)N1CCN(c2ccccc2Cl)CC1,6.31µM*,-16.1%,-1.5%,0.4%,-1.4,2.3%
O=C(OCc1cn([C@@H]2C[C@H](c3ccccc3)N(C(=O)c3cccs3)C[C@H]2O)nn1)c1ccccc1,.,-2.4%,-10.3%,16.0%,-3.5,7.1%
O=C(Nc1cccn2nc(COCCO)nc12)C(c1ccccc1)c1ccccc1,.,-10.5%,-5.0%,9.2%,-0.5,-9.1%
COc1ccc(N(C(=O)c2ccco2)S(=O)(=O)c2cc(OC)ccc2OC)cc1,-2.4%,-0.9%,6.2%,10µM*,0.7,-11.3%
Cc1ccc2c(c1)C1CN(C)CCC1N2C(=O)COc1ccc(N(C)C(=O)c2ccccc2)cc1 (configuration not stated),2.0%,14.6%,10.0%,10.4%,-4.8,0.5%
Cc1ccc(NC(=O)CCCn2nc(C)c3c(C)n(-c4ccccc4)nc3c2=O)c(Cl)c1,-1.3%,6.1%,4.9%,-8.9%,-1.5,-10.9%
O=C(O)C(c1ccccc1)N1C(=O)/C(=C\c2ccc(-c3ccccc3Cl)o2)SC1=S (configuration not stated),.,42.0%,-131.3%,112µM*,-3.2,90.5%
Cc1nc2ccc(S(=O)(=O)Nc3ccccc3C)cc2s1,15.8µM*,0.6%,-2.6%,3.8%,-3.7,-3.2%
O=C(Nc1sc2c(c1C(=O)O)CCCC2)c1ccc(Cl)cc1,-0.9%,28.2µM*,-10.0%,-1.9%,-0.7,-13.7%
